Measurements: PubChem BioAssay (Tox21)
Results filed as inconclusive are left out. Where a call stands in place of a potency, no number is given. Some structures have more than one record in an assay (separate samples or runs), and their calls can disagree. Active and inactive are the calls of the source. Calls come from the whole dose curve.

Key:
[1] = biological target: Acetylcholinesterase (Homo sapiens) (UniProt P22303); assay: Acetylcholinesterase (AChE) small molecule antagonists: colormetric cell-based qHTS assay (AID 1347395); note: nearly all actives have a fitted effect of over 30% in size
Outline: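 Cells (SH-SY5Y, 2,000 per well) are seeded and left overnight at 37 C. Compound is added for 30 min, then DTNB and acetylthiocholine for a further 90 min at 37 C before absorbance-based thiocholine detection.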

[2] = biological target: Acetylcholinesterase (Homo sapiens) (UniProt P22303); assay: Acetylcholinesterase (AChE) small molecule antagonists: enzyme-based qHTS assay (AID 1347397); conditions: Potency: AChE enzyme activity inhibition; outcome: AChE enzyme activity inhibition; note: nearly all actives have a fitted effect of over 55% in size
Outline: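 Compound or DMSO vehicle was pin-transferred onto recombinant human AChE (50 mU/mL as dispensed) and left 30 min at room temperature. Acetylthiocholine with DTNB then started the reaction, read colorimetrically 10 min later.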

[3] = biological target: Acetylcholinesterase (Homo sapiens) (UniProt P22303); assay: Acetylcholinesterase (AChE) small molecule antagonists: fluorescence cell-based qHTS assay (AID 1347398); conditions: Potency: AChE activity; outcome: AChE activity; note: nearly all actives have a fitted effect of over 50% in size; note: potency is the fitted concentration of half-maximal effect
Outline: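 Using neuroblastoma SH-SY5Y cells as the enzyme source, test chemicals are preincubated 30 min at 37 C; AChE-driven acetylthiocholine cleavage is then quantified by thiocholine-dependent Thiolite Green fluorescence after 40 min at room temperature.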

[4] = biological target: Acetylcholinesterase (Homo sapiens) (UniProt P22303); assay: Acetylcholinesterase (AChE) small molecule antagonists: enzyme-based qHTS assay with human liver microsomes (AID 1347399); conditions: Potency: qHTS inhibition; outcome: qHTS inhibition; note: nearly all actives have a fitted effect of over 60% in size
Outline: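 Recombinant human AChE (50 mU/mL in the enzyme mix) and human liver microsomes (0.25 mg/mL final) were preincubated with compound and NADPH (0.25 mg/mL final) for 30 min at 37 C. Acetylthiocholine/DTNB was then added; thiocholine was read colorimetrically after 10 min at room temperature.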

Acetylcholinesterase (Homo sapiens), sequence (P22303 whole entry, looked up): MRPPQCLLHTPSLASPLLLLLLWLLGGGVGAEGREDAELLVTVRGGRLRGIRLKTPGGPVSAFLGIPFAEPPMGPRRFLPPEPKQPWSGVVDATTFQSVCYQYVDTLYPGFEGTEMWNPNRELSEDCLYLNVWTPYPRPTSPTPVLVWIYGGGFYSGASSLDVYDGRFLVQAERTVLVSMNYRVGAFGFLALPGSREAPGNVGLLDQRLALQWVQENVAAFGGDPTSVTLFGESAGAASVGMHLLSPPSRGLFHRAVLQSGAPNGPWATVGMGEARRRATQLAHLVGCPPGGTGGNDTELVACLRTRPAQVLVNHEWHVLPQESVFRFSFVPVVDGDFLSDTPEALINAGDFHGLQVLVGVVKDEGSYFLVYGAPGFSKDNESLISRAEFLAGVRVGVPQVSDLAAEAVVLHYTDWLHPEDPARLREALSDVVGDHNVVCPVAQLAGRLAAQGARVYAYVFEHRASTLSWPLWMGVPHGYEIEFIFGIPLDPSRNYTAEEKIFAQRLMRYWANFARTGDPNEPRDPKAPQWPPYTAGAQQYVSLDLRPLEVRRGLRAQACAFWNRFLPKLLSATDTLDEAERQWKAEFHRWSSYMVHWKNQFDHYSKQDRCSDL

| SMILES | Potency [1] | Potency [2] | Potency [3] | Potency [4] |
| --- | --- | --- | --- | --- |
| COc1ccc2[nH]cc(CCNC(C)=O)c2c1 | inactive | inactive | inactive | inactive |
| O=C(O)CCC(=O)c1ccc(-c2ccccc2)cc1 | inactive | inactive | inactive | inactive |
| CCCC(C)C(=O)O (stereo not given) | inactive | inactive | inactive | inactive |
| CCCCCCCCOC(C)=O | inactive | inactive | inactive | inactive |
| OC(CCCN1CCCCC1)(c1ccccc1)c1ccccc1 | inactive | inactive | inactive | inactive |
| CCCC(=O)OCCC(C)CCC=C(C)C (stereo not given) | inactive | inactive | inactive | inactive |
| CC(=O)O[C@@H]1C(=O)O[C@@H]2[C@H]1OC(=O)[C@@H]2OC(C)=O | inactive | inactive | inactive | inactive |
| Nc1ccc(O)c(N)c1 | inactive | inactive | inactive | inactive |
| CCC(=O)OCCC(C)CCC=C(C)C (stereo not given) | inactive | inactive | inactive | inactive |
| CCCCOCCO | inactive | inactive | inactive | inactive |
| COC(=O)C1=C(C)NC(C)=C(C(=O)OCCc2ccc(N3CCN(C(c4ccccc4)c4ccccc4)CC3)cc2)C1c1cccc([N+](=O)[O-])c1 (stereo not given) | inactive | inactive | inactive | inactive |
| C1CCC2OC2C1 (stereo not given) | inactive | inactive | inactive | inactive |
| CC(C)CCCCCOC(=O)CS | inactive | inactive | inactive | inactive |
| CC(C)C[C@H](NC(=O)[C@H](Cc1ccccc1)NC(=O)c1cnccn1)B(O)O | inactive | inactive | inactive | inactive |
| CC1=NN(c2ccc(S(=O)(=O)O)cc2)C(=O)C1 | inactive | inactive | inactive | inactive |
| CC(C)NCC(O)c1cc(O)cc(O)c1 (stereo not given) | inactive | inactive | inactive | inactive |
| CC(=O)Nc1ccn(C2COC(COC(=O)c3ccccc3)O2)c(=O)n1 (stereo not given) | inactive | inactive | inactive | inactive |
| CO[C@@]1(NC(=O)Cc2cccs2)C(=O)N2C(C(=O)O)=C(COC(N)=O)CS[C@@H]21 | inactive | inactive | inactive | inactive |
| CCCCCCCCCOC(=O)CCCCC(=O)OCCCCCCC | inactive | inactive | inactive | inactive |
| O=C(Cl)c1ccccc1[N+](=O)[O-] | inactive | inactive | inactive | inactive |

| SMILES | Potency [1] | Potency [2] | Potency [3] | Potency [4] |
| --- | --- | --- | --- | --- |
| N#C[C@@H]1CC(F)(F)CN1C(=O)CNC1CC2CCC(C1)N2c1ncccn1 (stereo not given in full) | inactive | inactive | inactive | inactive |
| CCOC(=O)O[C@H](C)OC(=O)c1ccc2c(c1)cc(C(=O)NC1CCN(C(C)C)CC1)n2Cc1cc(-c2ccc(Cl)s2)on1 | inactive | inactive | 41.8 µM (active) | inactive |
| CC(COCCO)OCCO (stereo not given) | inactive | inactive | inactive | inactive |
| Oc1ccc(O)cc1 | inactive | inactive | inactive | inactive |
| CCC(=O)OCc1ccccc1 | inactive | inactive | inactive | inactive |
| CCCCCCC(CCCCCCCCCCC(=O)OCC(COC(C)=O)OC(C)=O)OC(C)=O (stereo not given) | inactive | inactive | inactive | inactive |
| CC(=O)Nc1ccc(C(=O)CCl)cc1 | inactive | inactive | inactive | inactive |
| O=C1OC2(c3ccc(O)cc3Oc3cc(O)ccc32)c2ccc(N=C=S)cc21 | inactive | inactive | inactive | inactive |
| O=C1OC2(c3ccccc31)c1cc(Br)c(O)c(Br)c1Oc1c2cc(Br)c(O)c1Br | inactive | inactive | inactive | inactive |
| Cc1c(C(=O)O)c(O)cc2c1C(=O)c1c(O)c([C@@H]3O[C@H](CO)[C@@H](O)[C@H](O)[C@H]3O)c(O)c(O)c1C2=O | inactive | inactive | inactive | inactive |
| O=C(O)CCC(=O)OC[C@@H](NC(=O)C(Cl)Cl)[C@H](O)c1ccc([N+](=O)[O-])cc1 | inactive | inactive | inactive | inactive |
| CCc1ccc(C)cc1 | inactive | inactive | inactive | inactive |
| COC(=O)Nc1nc2ccc(Sc3ccccc3)cc2[nH]1 | inactive | inactive | inactive | inactive |
| Cc1ccc(C)c(C)c1 | inactive | inactive | inactive | inactive |
| OCCN1CCN(CCO)CC1 | inactive | inactive | inactive | inactive |
| CCCCC(CC)COCCC#N (stereo not given) | inactive | inactive | inactive | inactive |
| OCC(CO)(CBr)CBr | inactive | inactive | inactive | inactive |
| CCC(C)C(C)=O (stereo not given) | inactive | inactive | inactive | inactive |
| N#CCC(=O)NN | inactive | inactive | inactive | inactive |
| CCOC(=O)CCC(C)=O | inactive | inactive | inactive | inactive |

| SMILES | Potency [1] | Potency [2] | Potency [3] | Potency [4] |
| --- | --- | --- | --- | --- |
| Nc1cccc(S(=O)(=O)c2cccc(N)c2)c1 | inactive | inactive | inactive | inactive |
| COC(=O)Nc1nc2ccc(C(=O)C3CC3)cc2[nH]1 | inactive | inactive | inactive | inactive |
| CCc1ncc(C)[nH]1 | inactive | inactive | inactive | inactive |
| CC(C)COC(=O)c1ccccc1O | inactive | inactive | inactive | inactive |
| CCC(C)COC(C)=O (stereo not given) | inactive | inactive | inactive | inactive |
| C/C(=N\O)c1ccc(OCC(=O)N2CCCCC2)cc1 | inactive | inactive | inactive | inactive |
| CCCCC(CC)C(=O)OCCOCCOCCOCCOC(=O)C(CC)CCCC (stereo not given) | inactive | inactive | inactive | inactive |
| C[n+]1ccn(CCO)c1 | inactive | inactive | inactive | inactive |
| CN(C)c1ccc(C2(c3ccc(N(C)C)cc3)OC(=O)c3cc(N(C)C)ccc32)cc1 | inactive | inactive | inactive | inactive |
| FC(F)(F)c1ccc(Cl)c(Cl)c1 | inactive | inactive | inactive | inactive |
| O=c1[nH]cnc2c1ncn2[C@@H]1O[C@H](CO)[C@@H](O)[C@H]1O | inactive | inactive | inactive | inactive |
| CCCCCC/C(C=O)=C\c1ccccc1 | inactive | inactive | inactive | inactive |
| CCc1cnc(C(=O)O)c(C(=O)O)c1 | inactive | inactive | inactive | inactive |
| O=CCc1ccccc1 | inactive | inactive | inactive | inactive |
| NC(=O)NC(N)=O | inactive | inactive | inactive | inactive |
| CCCOC(=O)CCCCC(=O)OCCC | inactive | inactive | inactive | inactive |
| CC(C)[C@@H]1CC[C@@H](C)C[C@H]1O | inactive | inactive | inactive | inactive |
| CCCCCC1=CCCC1=O | inactive | inactive | 22.9 µM (active) and inactive | inactive |
| C=CC(=O)OCCOCCOCC | inactive | inactive | inactive | inactive |
| O=c1[nH]sc2cc(Cl)ccc12 | inactive | inactive | inactive | inactive |
